We go through 6 molecules from PubChem BioAssay (NCI).

Assay [1] in a line: NCI Yeast Anticancer Drug Screen. Data for the rad50 strain (AID 155).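 Note: 0% = growth of vehicle-only cultures of the same strain.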 As to conditions: S. cerevisiae rad50 strain growth inhibition, stronger effect = higher value. The method in brief:
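Relative growth inhibition (compound vs vehicle) was measured in yeast with a defined repair-gene alteration.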

Assay [2] can be described thus: NCI Yeast Anticancer Drug Screen. Data for the mec2-1 strain (AID 157). As to conditions: S. cerevisiae mec2-1 strain, stronger effect = higher value. The gist of the method:
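Cells of the genetically defined mec2-1 yeast strain are incubated with test compound. Inhibition of growth is calculated against vehicle-treated controls.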

The nature of assay [3]: NCI Yeast Anticancer Drug Screen. Data for the sgs1 mgt1 strain (AID 161).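 Note: 0% = growth of cultures given vehicle only.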 As to conditions: S. cerevisiae sgs1 mgt1 strain, stronger effect = higher value. The gist of the method:
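Read-out: growth inhibition vs vehicle controls. Cells: mutant yeast strain deficient in DNA damage repair.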

Assay [4] is described as follows: NCI Yeast Anticancer Drug Screen. Data for the cln2 rad14 strain (AID 165).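 Note: 0% = growth equal to vehicle treated cultures.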 As to conditions: S. cerevisiae cln2 rad14 strain, stronger effect = higher value. The method in brief: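 The screen exposed genetically defined yeast (cln2 rad14) to test compounds and scored growth inhibition relative to vehicle-treated controls.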
Assay [5] in a line: NCI Yeast Anticancer Drug Screen. Data for the bub3 strain (AID 167). As to conditions: S. cerevisiae bub3 mutant strain, stronger effect = higher value. The gist of the method:
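Screening used yeast with an engineered genetic alteration affecting cell cycle control. Compound-exposed cultures were compared with vehicle cultures, and reduced growth was taken as inhibition.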

Assay [6] is described as follows: NCI Yeast Anticancer Drug Screen. Data for the mlh1 rad18 strain (AID 175). As to conditions: S. cerevisiae mlh1 rad18 strain growth inhibition, stronger effect = higher value. The gist of the method:
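Compound-treated yeast growth, normalised to vehicle controls. Strain bears defined DNA repair mutations.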

Where [7] appears, read: at 5.0 µM (retest, dose inferred, filed as 0.5).
[8] abbreviates: at 50.0 µM (retest, dose inferred, filed as 5.0).

Structures are written as SMILES. This is part of a sample that, as a whole, favours compounds with a hit. Of some 79,000 tested, about 15% had one in any assay. Unmarked numbers belong to inactive results. Calls of active or inactive are those of the source. Cut-off read from the data, not from the text of the source: active = growth inhibition above about 70%; inactive = the rest.

As to `COc1cc(O)c2c(c1)C(=O)c1cc3c(c(O)c1C2=O)C(OC1OC(C)C(O)C(O)C1OC)C(OC)C(C)(O)C3=O` (stereo not drawn), the growth inhibition is 95% (active) in assay [1] (setting [7]); 99% (active) in assay [1] (setting [8]); 92.5% (active) in assay [1] (at 50.0 µM); 35% in assay [2] (setting [7]); 99% (active) in assay [2] (setting [8]); 93.4% (active) in assay [2] (at 50.0 µM). The growth inhibition in assay [3] (setting [7]) was 35%; in assay [3] (setting [8]), 99% (active); in assay [3] (at 50.0 µM), 93.7% (active); in assay [4] (setting [7]), 12%; in assay [4] (setting [8]), 99% (active); in assay [4] (at 50.0 µM) it was 89.9% (active). Further, the growth inhibition was 15% in assay [5] (setting [7]); 99% (active) in assay [5] (setting [8]); 93.3% (active) in assay [5] (at 50.0 µM); 58% in assay [6] (setting [7]); 99% (active) in assay [6] (setting [8]); 92.8% (active) in assay [6] (at 50.0 µM).
Consider `C/C(=N\NC(=S)N1CCCCCC1)c1cccc2cccnc12`, for which the growth inhibition in assay [1] (setting [7]) was -3%; in assay [1] (setting [8]), 14%; in assay [1] (at 50.0 µM) it was 94.2% (active); in assay [2] (setting [7]) it was -5%; in assay [2] (setting [8]) it was 44%; in assay [2] (at 50.0 µM), 83.9% (active). Besides, the growth inhibition in assay [3] (setting [7]) was 7%; in assay [3] (setting [8]), 30%; in assay [3] (at 50.0 µM) it was 97.6% (active); in assay [4] (setting [7]) it was -19%; in assay [4] (setting [8]) it was 2%; in assay [4] (at 50.0 µM), 94.4% (active). The growth inhibition in assay [5] (setting [7]) is -4%; in assay [5] (setting [8]), 26%; in assay [5] (at 50.0 µM) it was 87.5% (active); in assay [6] (setting [7]) it was -9%; in assay [6] (setting [8]), 22%; in assay [6] (at 50.0 µM) it was 86.2% (active).
Consider `CC(Cc1ccccc1)NNC(C)Cc1ccccc1` (stereo not drawn), for which the growth inhibition was 10% in assay [1] (setting [7]); 81% (active) in assay [1] (setting [8]); 99.5% (active) in assay [1] (at 50.0 µM); 4% in assay [2] (setting [7]); 64% in assay [2] (setting [8]); 96.2% (active) in assay [2] (at 50.0 µM). In addition, the growth inhibition in assay [3] (setting [7]) was 11%; in assay [3] (setting [8]) it was 90% (active); in assay [3] (at 50.0 µM), 75.5% (active); in assay [4] (setting [7]) it was -39%; in assay [4] (setting [8]), 63%; in assay [4] (at 50.0 µM), 83.2% (active). The growth inhibition is 16% in assay [5] (setting [7]); 91% (active) in assay [5] (setting [8]); 94.5% (active) in assay [5] (at 50.0 µM); 7% in assay [6] (setting [7]); 83% (active) in assay [6] (setting [8]); 99.5% (active) in assay [6] (at 50.0 µM).
`Cc1cccc(C)c1NC(=O)CSC(N)=O`: the growth inhibition in assay [1] (setting [7]) was 4%; in assay [1] (setting [8]), 22%; in assay [1] (at 50.0 µM), 72.2% (active); in assay [2] (setting [7]), -1%; in assay [2] (setting [8]) it was 24%; in assay [2] (at 50.0 µM) it was 65%. For the same molecule, the growth inhibition in assay [3] (setting [7]) is 0%; in assay [3] (setting [8]), 22%; in assay [3] (at 50.0 µM) it was 87.2% (active); in assay [4] (setting [7]), 5%; in assay [4] (setting [8]), -1%; in assay [4] (at 50.0 µM) it was 56.1%. For the same molecule, the growth inhibition in assay [5] (setting [7]) is 4%; in assay [5] (setting [8]), 42%; in assay [5] (at 50.0 µM), 75.5% (active); in assay [6] (setting [7]), 7%; in assay [6] (setting [8]), 26%; in assay [6] (at 50.0 µM), 73.2% (active).
On to `C/C(CCn1[nH]c(=O)ccc1=O)=N\NS(=O)(=O)c1ccc(C)cc1`, for which the growth inhibition was -3% in assay [1] (setting [7]); -3% in assay [1] (setting [8]); -4.05% in assay [1] (at 50.0 µM); 4% in assay [2] (setting [7]); 15% in assay [2] (setting [8]); 4.6% in assay [2] (at 50.0 µM). The growth inhibition is 0% in assay [3] (setting [7]); -11% in assay [3] (setting [8]); 12.6% in assay [3] (at 50.0 µM); 11% in assay [4] (setting [7]); 29% in assay [4] (setting [8]); -6.7% in assay [4] (at 50.0 µM). The growth inhibition was -1% in assay [5] (setting [7]); 6% in assay [5] (setting [8]); -5.15% in assay [5] (at 50.0 µM); -8% in assay [6] (setting [7]); 11% in assay [6] (setting [8]); -10.3% in assay [6] (at 50.0 µM).
Regarding `Cc1ccccc1C(=O)C(C)c1ccccc1` (stereo not drawn), the growth inhibition in assay [1] (setting [7]) was -19%; in assay [1] (setting [8]), -6%; in assay [1] (at 50.0 µM) it was 6.35%; in assay [2] (setting [7]), -8%; in assay [2] (setting [8]) it was -4%; in assay [2] (at 50.0 µM) it was 9.25%. For the same molecule, the growth inhibition in assay [3] (setting [7]) is -2%; in assay [3] (setting [8]), -7%; in assay [3] (at 50.0 µM), 12.5%; in assay [4] (setting [7]), -35%; in assay [4] (setting [8]), -5%; in assay [4] (at 50.0 µM), 44.4%. The growth inhibition is -8% in assay [5] (setting [7]); 3% in assay [5] (setting [8]); 4.5% in assay [5] (at 50.0 µM); -24% in assay [6] (setting [7]); 4% in assay [6] (setting [8]); -9.2% in assay [6] (at 50.0 µM).
